Test [1] in a line: NCI Yeast Anticancer Drug Screen. Data for the rad50 strain (AID 155).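 Also: 0% = growth of vehicle-only cultures of the same strain.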 The conditions noted are these: S. cerevisiae rad50 strain growth inhibition, active compounds read high. The procedure, abridged: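 Vehicle-treated cultures provide the reference for the growth inhibition reported for compound-exposed, repair-deficient yeast.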
Test [2] is described as follows: NCI Yeast Anticancer Drug Screen. Data for the mec2-1 strain (AID 157). The conditions noted are these: S. cerevisiae mec2-1 strain, active compounds read high. The procedure, abridged: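 Growth inhibition is read against vehicle-treated controls after compound exposure of the mec2-1 yeast strain, which is defective in DNA damage repair or cell cycle control.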
A short description of test [3]: NCI Yeast Anticancer Drug Screen. Data for the sgs1 mgt1 strain (AID 161).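 Also: 0% = growth of cultures given vehicle only.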 The conditions noted are these: S. cerevisiae sgs1 mgt1 strain, active compounds read high. The procedure, abridged:
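Compounds are added to genetically altered yeast, and growth is compared with cultures given vehicle alone to give percent inhibition.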

Test [4] in a line: NCI Yeast Anticancer Drug Screen. Data for the cln2 rad14 strain (AID 165).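 Also: 0% = growth equal to vehicle treated cultures.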 The conditions noted are these: S. cerevisiae cln2 rad14 strain, active compounds read high. The procedure, abridged:
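Growth inhibition, relative to vehicle-treated controls, is the read-out. The test organism is a yeast strain with defined genetic alterations, cln2 rad14.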

Test [5] in a line: NCI Yeast Anticancer Drug Screen. Data for the bub3 strain (AID 167). As to conditions: S. cerevisiae bub3 mutant strain, active compounds read high. The procedure, abridged:
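Mutant yeast screening strain plus compound; vehicle-treated cultures serve as the 0% inhibition reference.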

The nature of test [6]: NCI Yeast Anticancer Drug Screen. Data for the mlh1 rad18 strain (AID 175). The conditions noted are these: S. cerevisiae mlh1 rad18 strain growth inhibition, active compounds read high. The procedure, abridged:
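Cells of a genetically altered yeast strain, deficient in DNA damage repair, were treated with compound. Their growth was then compared with that of vehicle-treated cultures to give inhibition.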

Setting [7] is: at 5.0 µM (retest, dose inferred, filed as 0.5).
Where [8] appears, read: at 50.0 µM (retest, dose inferred, filed as 5.0).

Molecules are shown by their SMILES. About 79,000 compounds went through this panel and 15% of them were active in at least one assay; those are over-represented in the sample as a whole. A number with no mark means an inactive call. The source made the active and inactive calls. Rule as the data show it: active = growth inhibition above about 70%; inactive = the rest.

As to `O=C(Nc1ccccc1)OC(C[N+](=O)[O-])C(Cl)(Cl)Cl` (configuration not stated), the growth inhibition in test [1] (setting [7]) is 12%; in test [1] (setting [8]), 99% (active); in test [1] (at 50.0 µM) it was 99.3% (active); in test [2] (setting [7]), 10%; in test [2] (setting [8]), 100% (active); in test [2] (at 50.0 µM), 95.8% (active). For the same molecule, the growth inhibition in test [3] (setting [7]) is 5%; in test [3] (setting [8]), 99% (active); in test [3] (at 50.0 µM) it was 99.1% (active); in test [4] (setting [7]), 10%; in test [4] (setting [8]), 91% (active); in test [4] (at 50.0 µM) it was 42.6%. The growth inhibition is 2% in test [5] (setting [7]); 100% (active) in test [5] (setting [8]); 99.2% (active) in test [5] (at 50.0 µM); 11% in test [6] (setting [7]); 99% (active) in test [6] (setting [8]); 99.2% (active) in test [6] (at 50.0 µM).
As for `C(CCC[Te][Te]CCCCCCOC1CCCCO1)CCOC1CCCCO1` (configuration not stated), the growth inhibition in test [1] (setting [7]) was 6%; in test [1] (setting [8]) it was 39%; in test [1] (at 50.0 µM), 84.5% (active); in test [2] (setting [7]), 3%; in test [2] (setting [8]), 17%; in test [2] (at 50.0 µM), 48.5%. Also, the growth inhibition is 7% in test [3] (setting [7]); 19% in test [3] (setting [8]); 67.7% in test [3] (at 50.0 µM); 3% in test [4] (setting [7]); 29% in test [4] (setting [8]); 62.4% in test [4] (at 50.0 µM). Also, the growth inhibition is 0% in test [5] (setting [7]); 30% in test [5] (setting [8]); 68.7% in test [5] (at 50.0 µM); 2% in test [6] (setting [7]); 30% in test [6] (setting [8]); 90% (active) in test [6] (at 50.0 µM).
Take `CN(C)C(=O)Oc1c(Cl)cc(Cl)c(Cl)c1Cl`: the growth inhibition was 4% in test [1] (setting [7]); 16% in test [1] (setting [8]); 13.9% in test [1] (at 50.0 µM); 1% in test [2] (setting [7]); 9% in test [2] (setting [8]); -10.9% in test [2] (at 50.0 µM). Further, the growth inhibition was 6% in test [3] (setting [7]); 12% in test [3] (setting [8]); 22% in test [3] (at 50.0 µM); 5% in test [4] (setting [7]); 7% in test [4] (setting [8]); 36.1% in test [4] (at 50.0 µM). Moreover, the growth inhibition in test [5] (setting [7]) is 2%; in test [5] (setting [8]), 8%; in test [5] (at 50.0 µM), -36%; in test [6] (setting [7]), 19%; in test [6] (setting [8]), 28%; in test [6] (at 50.0 µM) it was 37.5%.
For the molecule `O=c1[nH]cnc2[nH]cc(CN3CCCCC3)c12`, the growth inhibition in test [1] (setting [7]) is 7%; in test [1] (setting [8]), 21%; in test [1] (at 50.0 µM), 17.8%; in test [2] (setting [7]) it was -7%; in test [2] (setting [8]) it was 2%; in test [2] (at 50.0 µM) it was 13.2%. Further, the growth inhibition in test [3] (setting [7]) was -1%; in test [3] (setting [8]), 29%; in test [3] (at 50.0 µM), -1.4%; in test [4] (setting [7]), -32%; in test [4] (setting [8]), 0%; in test [4] (at 50.0 µM), 33.2%. The growth inhibition was 12% in test [5] (setting [7]); -1% in test [5] (setting [8]); -54.8% in test [5] (at 50.0 µM); 3% in test [6] (setting [7]); 8% in test [6] (setting [8]); 9.4% in test [6] (at 50.0 µM).
With `CC(=O)Oc1ccc(N=C2C=C(Cl)C(=O)C(Cl)=C2)cc1`, the growth inhibition in test [1] (setting [7]) was 5%; in test [1] (setting [8]) it was 23%; in test [1] (at 50.0 µM), 34.5%; in test [2] (setting [7]), 9%; in test [2] (setting [8]) it was 26%; in test [2] (at 50.0 µM), -2.05%. The growth inhibition was 2% in test [3] (setting [7]); 24% in test [3] (setting [8]); 33.4% in test [3] (at 50.0 µM); 6% in test [4] (setting [7]); 14% in test [4] (setting [8]); -23.8% in test [4] (at 50.0 µM). Also, the growth inhibition is 9% in test [5] (setting [7]); 46% in test [5] (setting [8]); 22.7% in test [5] (at 50.0 µM); 7% in test [6] (setting [7]); 54% in test [6] (setting [8]); 19.9% in test [6] (at 50.0 µM).
In the case of `OC1CCCC[CH]1[Hg][Cl]` (configuration not stated), the growth inhibition in test [1] (setting [7]) is 99% (active); in test [1] (setting [8]), 99% (active); in test [1] (at 50.0 µM) it was 99.3% (active); in test [2] (setting [7]), 100% (active); in test [2] (setting [8]), 100% (active); in test [2] (at 50.0 µM) it was 99.7% (active). In addition, the growth inhibition is 100% (active) in test [3] (setting [7]); 100% (active) in test [3] (setting [8]); 49.2% in test [3] (at 50.0 µM); 99% (active) in test [4] (setting [7]); 99% (active) in test [4] (setting [8]); 99.3% (active) in test [4] (at 50.0 µM). For the same molecule, the growth inhibition was 100% (active) in test [5] (setting [7]); 100% (active) in test [5] (setting [8]); 99.3% (active) in test [5] (at 50.0 µM); 100% (active) in test [6] (setting [7]); 100% (active) in test [6] (setting [8]); 99.5% (active) in test [6] (at 50.0 µM).
With `Oc1c(-c2ccccc2)cc(-[n+]2c(-c3ccccc3)cc(-c3ccccc3)cc2-c2ccccc2)cc1-c1ccccc1`, the growth inhibition in test [1] (setting [7]) was 97% (active); in test [1] (setting [8]), 99% (active); in test [1] (at 50.0 µM), 91.7% (active); in test [2] (setting [7]), 98% (active); in test [2] (setting [8]), 99% (active); in test [2] (at 50.0 µM), 92.7% (active). For the same molecule, the growth inhibition in test [3] (setting [7]) is 98% (active); in test [3] (setting [8]), 99% (active); in test [3] (at 50.0 µM), 89.6% (active); in test [4] (setting [7]), 98% (active); in test [4] (setting [8]), 98% (active); in test [4] (at 50.0 µM) it was 89.8% (active). Further, the growth inhibition in test [5] (setting [7]) is 99% (active); in test [5] (setting [8]) it was 99% (active); in test [5] (at 50.0 µM), 89.8% (active); in test [6] (setting [7]), 98% (active); in test [6] (setting [8]), 99% (active); in test [6] (at 50.0 µM), 91.5% (active).
Turning to `CC(=O)Nc1ccccc1[As](O[As](c1ccccc1)c1ccccc1NC(C)=O)c1ccccc1` (configuration not stated), the growth inhibition is 39% in test [1] (setting [7]); 99% (active) in test [1] (setting [8]); 99.5% (active) in test [1] (at 50.0 µM); 24% in test [2] (setting [7]); 100% (active) in test [2] (setting [8]); 99.6% (active) in test [2] (at 50.0 µM). Further, the growth inhibition in test [3] (setting [7]) was 66%; in test [3] (setting [8]), 100% (active); in test [3] (at 50.0 µM) it was 99.5% (active); in test [4] (setting [7]), 37%; in test [4] (setting [8]), 99% (active); in test [4] (at 50.0 µM) it was 99.4% (active). The growth inhibition is 11% in test [5] (setting [7]); 100% (active) in test [5] (setting [8]); 99.5% (active) in test [5] (at 50.0 µM); 53% in test [6] (setting [7]); 99% (active) in test [6] (setting [8]); 99.5% (active) in test [6] (at 50.0 µM).
Turning to `COC(=O)C1=C(C(=O)OC)[C]([Hg][CH3])(C(C)=O)N=N1` (configuration not stated), the growth inhibition in test [1] (setting [7]) is 99% (active); in test [1] (setting [8]), 99% (active); in test [1] (at 50.0 µM) it was 99.6% (active); in test [2] (setting [7]), 99% (active); in test [2] (setting [8]), 99% (active); in test [2] (at 50.0 µM) it was 99.5% (active). The growth inhibition in test [3] (setting [7]) was 99% (active); in test [3] (setting [8]), 99% (active); in test [3] (at 50.0 µM) it was 99.8% (active); in test [4] (setting [7]), 99% (active); in test [4] (setting [8]) it was 99% (active); in test [4] (at 50.0 µM) it was 99.5% (active). For the same molecule, the growth inhibition is 99% (active) in test [5] (setting [7]); 98% (active) in test [5] (setting [8]); 99.2% (active) in test [5] (at 50.0 µM); 99% (active) in test [6] (setting [7]); 99% (active) in test [6] (setting [8]); 99.5% (active) in test [6] (at 50.0 µM).

These data come from PubChem BioAssay (NCI).
